Our source for the outcome and AC50 values is PubChem BioAssay (EPA / NIEHS).

Assay [1] addresses human Casein Kinase 1-delta (CK1D), CSNK1D (gene 1453) (UniProt P48730). The assay can be described thus: NVS_ENZ_hCK1D: NovaScreen (NVS) Enzymatic Assay for human Casein Kinase 1-delta (CK1D) (AID 2283148). The procedure, abridged: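 Recombinant human CK1-delta, cell-free; fluorescent substrate with electrophoretic mobility-shift separation of product, read 1 h after dosing. Single 25 uM duplicate screen, then concentration-response up to 50 uM; loss of signal vs DMSO.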

In assay [2] the target is human Caspase 4 (CASP4), CASP4 (gene 837) (UniProt P49662). Description: NVS_ENZ_hCASP4: NovaScreen (NVS) Enzymatic Assay for human Caspase 4 (CASP4) (AID 2283143). The procedure, abridged:
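The cell-free assay used E. coli-expressed enzyme with a fluorogenic substrate, read 2 h after dosing. Signal loss was scored versus DMSO. Screening was in duplicate at 25 uM, then singleton concentration-response up to 50 uM.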

Assay [3] addresses human Caspase 8 (CASP8), CASP8 (gene 841) (UniProt Q14790). Description: NVS_ENZ_hCASP8: NovaScreen (NVS) Enzymatic Assay for human Caspase 8 (CASP8) (AID 2283146). Summed up: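 E. coli-expressed enzyme was used in a cell-free fluorogenic substrate assay read 1 h after dosing. Loss of signal was scored relative to DMSO, and the primary screen was run in duplicate at 25 uM.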
Assay [4] addresses Histone deacetylase 3 (Homo sapiens) (UniProt O15379). The assay can be described thus: NVS_ENZ_hHDAC3: NovaScreen (NVS) Enzymatic Assay for human Histone Deacetylase 3 (HDAC3) (AID 2283163). Summed up: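 Recombinant human HDAC3 with fluorescent substrate, 1 h after dosing; product separated from substrate by electrophoretic mobility shift and read by fluorescence. Primary screen at 25 uM in duplicate; actives (e.g. ≥30% inhibition) retested in concentration-response up to 50 uM.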

Assay [5] has as its target human CYP2C9, CYP2C9 (gene 1559) (UniProt P11712). Description: NVS_ADME_hCYP2C9: NovaScreen (NVS) CYP450-related Enzyme Activity (ADME) Assay for human CYP2C9 (AID 2283108). The procedure, abridged:
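Fluorescence readout of CYP2C9 activity (SF9-expressed human enzyme) at 0.75 h. The primary screen used 10 uM in duplicate, with concentration-response follow-up for actives; acetonitrile was the negative control.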

The target in assay [6] is Cytochrome P450 3A4 (Homo sapiens) (UniProt P08684). The assay can be described thus: NVS_ADME_hCYP3A4: NovaScreen (NVS) CYP450-related Enzyme Activity (ADME) Assay for human CYP3A4 (AID 2283110). The procedure, abridged:
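Compounds were first screened in duplicate at 10 uM against recombinant CYP3A4 produced in insect cells, then actives were run in concentration series. Enzyme activity was measured by fluorescence after 0.33 hour, with acetonitrile as baseline.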

In assay [7] the target is human Dual Specificity Protein Phosphatase 3 (DUSP3), DUSP3 (gene 1845) (UniProt P51452). The assay can be described thus: NVS_ENZ_hDUSP3: NovaScreen (NVS) Enzymatic Assay for human Dual Specificity Protein Phosphatase 3 (DUSP3) (AID 2283152).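 Also: phosphatase activity of recombinant human DUSP3 on a fluorogenic substrate without cells.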 The procedure, abridged:
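Cell-free assay with recombinant human DUSP3 and fluorogenic substrate, read by fluorescence intensity. Primary screen ran duplicate at 25 uM; actives followed up in concentration series; loss of signal versus DMSO scored.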

Assay [8] deals with human Esterase Plasma (ES), BCHE (gene 590) (UniProt P06276). The assay can be described thus: NVS_ENZ_hES: NovaScreen (NVS) Enzymatic Assay for human Esterase Plasma (ES) (AID 2283157). Summed up:
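Chemicals were added to plasma-extracted human enzyme in a cell-free format, and activity was read colorimetrically after 0.25 hour. Activity loss was referenced to DMSO; concentration-response top dose was 50 uM.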

The target in assay [9] is human Ephrin type-A Receptor 1 (EphA1), EPHA1 (gene 2041) (UniProt P21709). Description: NVS_ENZ_hEphA1: NovaScreen (NVS) Enzymatic Assay for human Ephrin type-A Receptor 1 (EphA1) (AID 2283158).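 Also: activity is signal loss versus DMSO meaning EphA1 kinase inhibition.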 The procedure, abridged:
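Cell-free kinase activity with recombinant protein, 1 hour after dosing; product separated by electrophoretic mobility shift, fluorescence read. Primary screen at 25 uM in duplicate; hits run as concentration-response up to 50 uM, relative to DMSO.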

The target in assay [10] is human Janus Kinase 2 (Jak2), JAK2 (gene 3717) (UniProt O60674). Description: NVS_ENZ_hJak2: NovaScreen (NVS) Enzymatic Assay for human Janus Kinase 2 (Jak2) (AID 2283169). Summed up: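 Cell-free recombinant human JAK2 enzyme activity assay, fluorescence/electrophoretic mobility shift read 1 h after dosing. Screened in duplicate at 25 uM, then concentration-response up to 50 uM; activity as signal loss relative to DMSO.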

The target in assay [11] is human Elastase, ELANE (gene 1991) (UniProt P08246). Description: NVS_ENZ_hElastase: NovaScreen (NVS) Enzymatic Assay for human Elastase (AID 2283153). Summed up: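 Cell-free elastase from human neutrophils, 1.5 h after dosing, activity read by absorbance. Primary screen in duplicate at 25 uM; hits (e.g., 30% inhibition) rerun in singleton concentration-response up to 50 uM, fitted versus DMSO.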
Chain of human Elastase, ELANE (gene 1991) (P08246 whole entry, looked up): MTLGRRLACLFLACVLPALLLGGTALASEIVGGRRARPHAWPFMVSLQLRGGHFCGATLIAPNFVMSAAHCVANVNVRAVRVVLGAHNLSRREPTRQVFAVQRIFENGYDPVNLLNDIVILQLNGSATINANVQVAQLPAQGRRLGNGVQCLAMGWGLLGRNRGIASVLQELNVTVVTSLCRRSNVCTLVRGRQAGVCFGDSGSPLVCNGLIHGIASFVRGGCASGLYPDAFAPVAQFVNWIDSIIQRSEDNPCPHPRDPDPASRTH

The target in assay [12] is human Caspase 5 (CASP5), CASP5 (gene 838) (UniProt P51878). The assay can be described thus: NVS_ENZ_hCASP5: NovaScreen (NVS) Enzymatic Assay for human Caspase 5 (CASP5) (AID 2283137). The procedure, abridged:
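Recombinant human caspase 5 expressed in E. coli, fluorogenic substrate, fluorescence read 2 h after dosing. Single-point 25 uM duplicate screen, then concentration-response to maximum 50 uM for actives; DMSO baseline.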

For assay [13], the target named is human AKT serine/threonine Kinase 1 (AKT1), AKT1 (gene 207) (UniProt P31749). The assay can be described thus: NVS_ENZ_hAKT1: NovaScreen (NVS) Enzymatic Assay for human AKT serine/threonine Kinase 1 (AKT1) (AID 2283138). The procedure, abridged: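 Recombinant human AKT1 with a specific substrate, product separated by electrophoretic mobility shift, read after 1 h. Compounds at 25 uM in duplicate, then concentration-response up to 50 uM for hits; inhibition relative to DMSO.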

Assay [14] addresses human AKT serine/threonine Kinase 2 (AKT2), AKT2 (gene 208) (UniProt P31751). The assay can be described thus: NVS_ENZ_hAKT2: NovaScreen (NVS) Enzymatic Assay for human AKT serine/threonine Kinase 2 (AKT2) (AID 2283141). Summed up:
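Cell-free fluorescence/electrophoretic mobility shift readout of recombinant human AKT2 activity, 1 h after chemical dosing. Duplicate primary screen at 25 uM, then singleton concentration-response up to 50 uM; loss of signal versus DMSO baseline.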

Another assay has as its target CDK2 (gene 1017) (UniProt P24941). Description: NVS_ENZ_hCDK2: NovaScreen (NVS) Enzymatic Assay for human Cyclin-Cependent Kinase 2 (CDK2) (AID 2283144). Summed up:
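Cell-free recombinant human CDK2 with fluorescent substrate, product separated by electrophoretic mobility shift; 1 hr read. Primary screen at 25 uM in duplicate, actives retested in concentration-response up to 50 uM; loss of signal versus DMSO.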

For assay [15], the target named is human FYN Proto-Oncogene, Src family Tyrosine Kinase (Fyn), FYN (gene 2534) (UniProt P06241). Description: NVS_ENZ_hFyn: NovaScreen (NVS) Enzymatic Assay for human FYN Proto-Oncogene, Src family Tyrosine Kinase (Fyn) (AID 2283161). Summed up: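 Recombinant enzyme with fluorescent substrate, product separated by electrophoretic mobility shift; read 1 h after dosing. Duplicate 25 uM single-point screen, actives retested in concentration series; loss of signal vs DMSO.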

Values joined by “and” are separate entries in the source; they are usually repeats but may differ in a detail not shown here. Equal values may be shown once. Results filed as inconclusive are left out. Active and inactive are the calls of the source. The calls were made as follows: active = hit-call score of the fitted dose curve at least 0.9, where 1 is the maximum; inconclusive = response in the unintended direction; inactive = score below 0.9.

Chain of human Casein Kinase 1-delta (CK1D), CSNK1D (gene 1453) (P48730 whole entry, looked up): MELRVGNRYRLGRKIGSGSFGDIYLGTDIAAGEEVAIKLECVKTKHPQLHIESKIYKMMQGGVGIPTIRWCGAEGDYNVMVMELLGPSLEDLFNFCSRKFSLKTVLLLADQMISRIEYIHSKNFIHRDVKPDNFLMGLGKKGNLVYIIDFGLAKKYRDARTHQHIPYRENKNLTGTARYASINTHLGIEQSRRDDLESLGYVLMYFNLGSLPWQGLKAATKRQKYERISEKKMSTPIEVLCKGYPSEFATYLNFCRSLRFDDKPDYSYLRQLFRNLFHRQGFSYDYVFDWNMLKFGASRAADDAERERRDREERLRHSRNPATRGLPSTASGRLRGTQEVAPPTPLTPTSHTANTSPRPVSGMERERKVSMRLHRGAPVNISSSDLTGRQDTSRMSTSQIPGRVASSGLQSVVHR
Chain of human Dual Specificity Protein Phosphatase 3 (DUSP3), DUSP3 (gene 1845) (P51452 whole entry, looked up): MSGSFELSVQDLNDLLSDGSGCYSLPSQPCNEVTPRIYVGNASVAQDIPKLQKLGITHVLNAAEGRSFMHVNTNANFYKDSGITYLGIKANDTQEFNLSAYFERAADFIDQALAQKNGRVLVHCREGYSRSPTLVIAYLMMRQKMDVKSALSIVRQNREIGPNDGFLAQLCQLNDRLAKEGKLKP
Chain of human Caspase 4 (CASP4), CASP4 (gene 837) (P49662 whole entry, looked up): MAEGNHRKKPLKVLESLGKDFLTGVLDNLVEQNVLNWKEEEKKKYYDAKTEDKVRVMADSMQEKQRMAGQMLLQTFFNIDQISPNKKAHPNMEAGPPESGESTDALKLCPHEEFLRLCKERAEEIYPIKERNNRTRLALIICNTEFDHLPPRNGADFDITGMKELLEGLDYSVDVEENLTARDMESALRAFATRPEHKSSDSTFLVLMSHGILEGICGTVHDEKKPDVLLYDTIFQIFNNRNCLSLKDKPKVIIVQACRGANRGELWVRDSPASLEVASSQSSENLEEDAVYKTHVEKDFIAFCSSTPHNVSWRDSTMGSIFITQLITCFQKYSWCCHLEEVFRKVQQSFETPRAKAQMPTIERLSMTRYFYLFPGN
Chain of human CYP2C9, CYP2C9 (gene 1559) (P11712 whole entry, looked up): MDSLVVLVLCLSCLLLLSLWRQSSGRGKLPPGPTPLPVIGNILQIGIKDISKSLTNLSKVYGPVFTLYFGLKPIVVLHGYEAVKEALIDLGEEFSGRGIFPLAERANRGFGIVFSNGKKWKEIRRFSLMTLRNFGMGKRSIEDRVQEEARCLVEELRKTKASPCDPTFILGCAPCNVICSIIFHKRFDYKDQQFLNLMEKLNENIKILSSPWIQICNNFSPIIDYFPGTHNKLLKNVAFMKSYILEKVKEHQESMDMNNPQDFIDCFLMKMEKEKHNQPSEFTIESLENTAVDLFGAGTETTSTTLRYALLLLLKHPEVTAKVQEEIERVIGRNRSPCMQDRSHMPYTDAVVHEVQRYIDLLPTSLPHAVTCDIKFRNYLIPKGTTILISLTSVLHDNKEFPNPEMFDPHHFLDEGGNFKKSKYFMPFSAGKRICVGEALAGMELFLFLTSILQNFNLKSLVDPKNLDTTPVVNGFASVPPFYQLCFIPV
Chain of human Ephrin type-A Receptor 1 (EphA1), EPHA1 (gene 2041) (P21709 whole entry, looked up): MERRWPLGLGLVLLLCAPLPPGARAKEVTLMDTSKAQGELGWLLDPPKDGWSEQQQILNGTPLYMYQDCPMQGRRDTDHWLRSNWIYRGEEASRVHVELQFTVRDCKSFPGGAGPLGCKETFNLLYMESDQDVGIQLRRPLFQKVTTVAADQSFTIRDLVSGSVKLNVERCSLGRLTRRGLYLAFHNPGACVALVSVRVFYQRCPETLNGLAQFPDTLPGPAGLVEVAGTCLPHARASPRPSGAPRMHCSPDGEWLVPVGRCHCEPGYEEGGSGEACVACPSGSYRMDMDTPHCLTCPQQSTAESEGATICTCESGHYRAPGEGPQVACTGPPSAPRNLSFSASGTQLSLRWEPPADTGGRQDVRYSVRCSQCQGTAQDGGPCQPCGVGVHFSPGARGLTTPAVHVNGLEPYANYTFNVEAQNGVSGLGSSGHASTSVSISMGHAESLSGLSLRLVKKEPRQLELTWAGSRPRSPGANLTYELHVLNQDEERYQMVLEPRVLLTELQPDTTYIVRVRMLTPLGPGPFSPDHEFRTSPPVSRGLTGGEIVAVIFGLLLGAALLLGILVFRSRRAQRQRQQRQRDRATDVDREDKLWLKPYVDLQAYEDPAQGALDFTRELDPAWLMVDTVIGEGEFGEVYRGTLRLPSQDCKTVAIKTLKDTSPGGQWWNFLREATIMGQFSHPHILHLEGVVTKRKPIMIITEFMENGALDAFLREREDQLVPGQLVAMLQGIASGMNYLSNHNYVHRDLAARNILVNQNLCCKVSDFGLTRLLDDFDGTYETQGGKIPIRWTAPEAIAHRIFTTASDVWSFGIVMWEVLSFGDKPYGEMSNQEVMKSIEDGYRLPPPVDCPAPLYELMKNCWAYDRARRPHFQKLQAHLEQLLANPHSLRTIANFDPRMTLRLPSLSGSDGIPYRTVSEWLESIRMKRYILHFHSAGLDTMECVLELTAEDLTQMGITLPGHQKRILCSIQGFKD
Chain of human Esterase Plasma (ES), BCHE (gene 590) (P06276 whole entry, looked up): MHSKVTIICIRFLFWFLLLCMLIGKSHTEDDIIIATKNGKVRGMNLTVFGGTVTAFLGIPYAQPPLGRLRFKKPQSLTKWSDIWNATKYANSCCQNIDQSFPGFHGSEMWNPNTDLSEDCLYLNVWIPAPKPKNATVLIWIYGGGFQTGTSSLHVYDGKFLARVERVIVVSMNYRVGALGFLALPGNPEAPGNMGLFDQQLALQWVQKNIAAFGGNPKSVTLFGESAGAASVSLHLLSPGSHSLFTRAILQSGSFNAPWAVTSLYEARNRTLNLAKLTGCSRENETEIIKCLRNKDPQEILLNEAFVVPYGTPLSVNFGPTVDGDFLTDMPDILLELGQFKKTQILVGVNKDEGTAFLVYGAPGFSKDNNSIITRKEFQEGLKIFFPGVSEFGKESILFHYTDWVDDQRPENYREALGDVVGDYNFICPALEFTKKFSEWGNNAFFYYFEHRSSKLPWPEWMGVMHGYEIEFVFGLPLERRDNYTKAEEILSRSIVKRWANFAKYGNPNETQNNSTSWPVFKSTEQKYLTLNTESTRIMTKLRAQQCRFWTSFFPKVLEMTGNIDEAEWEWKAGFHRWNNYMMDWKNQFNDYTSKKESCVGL
Chain of human Caspase 5 (CASP5), CASP5 (gene 838) (P51878 whole entry, looked up): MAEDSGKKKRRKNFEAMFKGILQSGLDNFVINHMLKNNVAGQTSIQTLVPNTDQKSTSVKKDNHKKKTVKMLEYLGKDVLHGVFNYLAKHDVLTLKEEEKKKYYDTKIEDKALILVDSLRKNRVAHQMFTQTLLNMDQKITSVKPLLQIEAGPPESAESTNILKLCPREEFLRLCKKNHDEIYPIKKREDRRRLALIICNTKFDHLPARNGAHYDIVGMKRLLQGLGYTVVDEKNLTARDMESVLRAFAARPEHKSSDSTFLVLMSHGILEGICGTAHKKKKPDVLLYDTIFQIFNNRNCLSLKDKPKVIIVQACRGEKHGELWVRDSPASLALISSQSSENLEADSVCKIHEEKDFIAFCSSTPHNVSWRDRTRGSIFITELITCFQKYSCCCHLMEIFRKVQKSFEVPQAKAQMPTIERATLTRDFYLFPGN
Chain of Histone deacetylase 3 (Homo sapiens) (O15379 whole entry, looked up): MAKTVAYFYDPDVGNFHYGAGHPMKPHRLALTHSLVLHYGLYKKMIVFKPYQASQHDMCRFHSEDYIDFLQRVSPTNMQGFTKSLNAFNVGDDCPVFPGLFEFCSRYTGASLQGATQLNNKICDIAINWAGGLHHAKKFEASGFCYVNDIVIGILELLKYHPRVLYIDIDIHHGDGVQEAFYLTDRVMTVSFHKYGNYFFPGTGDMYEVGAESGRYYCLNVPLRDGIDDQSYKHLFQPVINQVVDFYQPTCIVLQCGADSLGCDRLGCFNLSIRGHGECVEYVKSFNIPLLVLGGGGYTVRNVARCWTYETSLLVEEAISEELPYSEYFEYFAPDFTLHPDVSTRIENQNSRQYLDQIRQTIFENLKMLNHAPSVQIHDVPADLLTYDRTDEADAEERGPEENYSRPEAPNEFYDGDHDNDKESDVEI
Chain of human AKT serine/threonine Kinase 2 (AKT2), AKT2 (gene 208) (P31751 whole entry, looked up): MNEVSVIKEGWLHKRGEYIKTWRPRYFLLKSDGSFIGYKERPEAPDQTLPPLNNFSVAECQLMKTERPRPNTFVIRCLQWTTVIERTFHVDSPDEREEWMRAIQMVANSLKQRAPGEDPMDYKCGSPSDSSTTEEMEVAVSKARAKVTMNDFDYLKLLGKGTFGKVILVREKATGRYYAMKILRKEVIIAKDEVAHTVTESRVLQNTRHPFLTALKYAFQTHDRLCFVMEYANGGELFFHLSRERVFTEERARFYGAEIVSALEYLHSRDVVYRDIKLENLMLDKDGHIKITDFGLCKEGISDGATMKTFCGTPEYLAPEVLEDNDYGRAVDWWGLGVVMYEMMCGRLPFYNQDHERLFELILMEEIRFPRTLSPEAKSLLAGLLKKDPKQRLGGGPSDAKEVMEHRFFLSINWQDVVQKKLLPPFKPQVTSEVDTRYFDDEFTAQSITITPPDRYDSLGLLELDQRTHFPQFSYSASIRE

For `O=C(O)[C@H](O)[C@@H](O)C(=O)O`, in assay [1], the compound was called inactive.
`COc1cc2c(c(OC)c1OC)-c1ccc(OC)c(=O)cc1[C@@H](NC(C)=O)CC2`: in [2], the AC50 (usually the concentration giving half of the maximal activity seen) is 0.485 µM (active). Also, the compound was called inactive in assay [3] and in [4].
On to `O=C(O)c1cccc(C[C@@H]2COc3ccc(OCc4nc5cc(F)ccc5s4)cc3[C@@H]2O)c1`, for which the compound was classed as inactive in assay [1].
Consider `CCCCCCCCCC`, for which the AC50 in assay [5] was 15.1 µM (active); in [6] it was 6.55 µM (active). In addition, the compound was classed as inactive in assay [7] and in assay [8].
Take `CC(C)CC(C)O` (stereo not drawn): the AC50 in [2] was 8.65 µM (active).
For the compound `CCN(CC)C(=S)SSC(=S)N(CC)CC`, the AC50 in [5] is 3.12 µM (active). The compound was classed as inactive in assay [7] and in assay [8].
In the case of `Cc1nccn1-c1ccc(Sc2cccc(C3(C(N)=O)CCOCC3)c2)cc1`, the AC50 in assay [5] was 5.01 µM (active).
Consider `S=P(N1CC1)(N1CC1)N1CC1`, for which, in [7], the AC50 is 20.3 µM (active) and 26.1 µM (active). In assay [9], the result was inactive.
Consider `CCc1ccc(O)c(C(C)(C)C)c1`, for which the call in assay [8] and in assay [10] was inactive.
With `c1ccc2c(c1)-c1cccc3c1c-2cc1ccccc13`, the compound was called inactive in [11].
In the case of `OCc1c[nH]c2ccccc12`, the AC50 was 25 µM (active) and 29.7 µM (active) in [12]; 19.5 µM (active) and 15.4 µM (active) in [7]; 15.3 µM (active) and 19.1 µM (active) in assay [8]. In assay [9], the result was inactive.
Regarding `O=c1[nH]cnc2c1ncn2[C@H]1CC[C@@H](CO)O1`, the result in assay [13], in assay [14], in [1], in [9] and in [4] was inactive. Moreover, in the assay with CDK2 (gene 1017), the AC50 was 25 µM (active).
For the compound `C=CCc1cc(S(=O)(=O)c2ccc(O)c(CC=C)c2)ccc1O`, the AC50 in [5] was 0.118 µM (active); in [6], 4.54 µM (active). For the same compound, the call in assay [7] was inactive.
As to `CCCCCCOC(=O)CC(CC(=O)OCCCCCC)(OC(=O)CCC)C(=O)OCCCCCC`, the outcome in [7] and in assay [11] was inactive.
Turning to `CCCc1ccccc1`, in assay [1], the call was inactive.
In the case of `CCCCCCCCCCCCCCCCOS(=O)(=O)O`, the half-maximal activity concentration (AC50) was 2.18 µM (active) in assay [12] and 4.2 µM (active) in assay [11]. For the same compound, the outcome in assay [7] was inactive.
For `CCCCCCCC/C=C\CCCCCCCC(=O)OC[C@@H](O)[C@H]1OC[C@H](O)[C@H]1O`, the concentration at half-maximal activity (AC50) in [5] is 16.5 µM (active); in assay [14], 42.1 µM (active). Also, the call in assay [13], in assay [2] and in [15] was inactive.
